An excerpt weighted towards active compounds, which were near 0.2% of everything screened.
PvdQ acylase: P. aeruginosa PvdQ acylase inhibition. inhibition, % at 10 µM. purified PvdQ acylase, fluorescence plate reader. AID 488965. hit rate 0.063% among 340,000; in the data active means inhibition above about 30%, passing the limit was not always enough; inconclusive means no clear call, values can overlap the other calls;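 further: 0% = vehicle neutral wells and 100% = reference inhibitor wells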
PDI inh: blocks human protein disulfide isomerase activity | P07237 | PDI insulin aggregation turbidity, A650, 90 min | inhibition, % at 10 µM | hit rate 0.052% among 350,000 | AID 588391;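 active means mean inhibition across replicates of 30% or more, whatever share of single replicates reach that level; inconclusive means mean inhibition below 30% while every single replicate reaches 30%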
Target sequence (P07237 whole entry, looked up): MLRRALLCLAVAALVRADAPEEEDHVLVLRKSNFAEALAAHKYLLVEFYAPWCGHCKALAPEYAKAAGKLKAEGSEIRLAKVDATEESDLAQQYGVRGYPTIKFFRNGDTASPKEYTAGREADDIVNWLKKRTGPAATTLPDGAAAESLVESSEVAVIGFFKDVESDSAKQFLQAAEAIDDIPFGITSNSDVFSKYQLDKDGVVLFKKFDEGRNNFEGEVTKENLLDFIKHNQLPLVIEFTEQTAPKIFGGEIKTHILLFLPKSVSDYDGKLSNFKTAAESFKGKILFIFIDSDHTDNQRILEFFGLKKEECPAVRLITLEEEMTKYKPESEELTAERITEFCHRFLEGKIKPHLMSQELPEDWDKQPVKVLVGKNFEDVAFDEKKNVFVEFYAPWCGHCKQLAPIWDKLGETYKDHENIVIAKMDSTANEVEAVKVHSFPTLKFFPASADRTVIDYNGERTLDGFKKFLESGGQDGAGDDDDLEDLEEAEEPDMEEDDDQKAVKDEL
CaV13 ICDI inh: Primary screen for inhibitors of IQ motif and Ca2+-dependent inactivation inhibitor domain binding in CACNA1D, Förster resonance energy transfer in living cells, …; hit rate 0.098% among 340,000; inhibition, % at 12.3 µM; HEK cells, CFP/YFP FRET ICDI-IQ, plate reader, 10 min; percent FRET-ratio fall versus neutral wells;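 active means mean replicate inhibition of at least 30% and at least 1% of replicates passing that level; inconclusive means only one of the two criteria is met; inactive means neither criterion is met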;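 further: 0% = median of the neutral control wells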
ERp5 block: ERp5 (human) disulfide isomerase inhibition. hit rate 0.05% among 350,000. AID 651711. inhibition, % at 9.99 µM. Q15084. ERp5 insulin aggregation, absorbance 650 nm, 90 min;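 active means mean replicate inhibition above about 25%, with every replicate also reaching it, limit read from the data, passing the limit was not always enough; inconclusive means only one of those two criteria met; inactive means neither criterion met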
Active calls of the source: *; ? = inconclusive; . = no result shown; + = active, no number.

SMILES	PvdQ acylase	PDI inh	CaV13 ICDI inh	ERp5 block
CC(=O)N1[C@@H]2Cn3c(cccc3=O)[C@H]1[C@@H](C(=O)NCc1ccc(F)cc1)[C@@H]2CO	.	.	.	-1.7
CNC[C@H]1Oc2c(N)cccc2C(=O)N([C@@H](C)CO)C[C@H]1C	.	.	.	85.8*
N#C/C(=C\c1ccco1)c1nc2ccccc2s1	?	2.1	-6.7	.
O=C(O)CN1C(=O)/C(=C\c2ccc(OC(=O)c3ccco3)cc2)SC1=S	-8.2	43.1*	-6.7	5.5
C[C@@H]1CN([C@H](C)CO)C(=O)Cc2cc(NC(=O)C3CC3)ccc2O[C@@H]1CN(C)S(=O)(=O)c1ccccc1	.	.	.	5.6
C[C@@H]1CN([C@H](C)CO)C(=O)Cc2cc(NC(=O)c3ccncc3)ccc2O[C@H]1CN(C)Cc1ccc2c(c1)OCO2	.	.	.	8.8
CC(C)(C)c1cc(NC(=O)c2ccco2)no1	-4.2	7.5	.	27.7*
CCOC(=O)c1cc(-c2ccccc2)sc1NC(=O)CSc1nnc(N)s1	-12.2	-0.6	96.4*	0.7
CSc1nnc(-c2ccc([N+](=O)[O-])cc2)o1	57.6*	8.8	-4.4	-0.3
N#CC(c1ccc(Cl)cc1)c1cccc(Cl)n1 (centres undefined)	117.4*	-7.4	-5.0	-6.8
Clc1ccc(/C=C\c2nccc3c2[nH]c2ccccc23)cc1	-38.6	0.7	-7.8	9.4
Cn1c(O)c(/C=C2\C=Nc3ccccc32)sc1=Nc1ccc(C(=O)O)cc1	-9.2	54.2*	-6.8	-0.8
C[C@H](CO)N1C[C@H](C)[C@H](CN(C)CC2CCCCC2)Oc2c(NC(=O)NC3CCCCC3)cccc2C1=O	.	.	.	-1.9
Clc1ccccc1C1=CC(c2ccco2)n2ncnc2N1 (centres undefined)	-5.2	-1.7	+	-1.6
COc1cc(/C=C/C(=O)N2CCCC=CC2=O)cc(OC)c1OC	.	.	.	4.6
O=C(NCCNC(=O)c1ccccc1)c1ccccc1	-5.3	-4.2	0.4	-5.1
Cc1c(-n2cc(C(=O)c3ccccc3O)cc(C#N)c2=O)c(=O)n(-c2ccccc2)n1C	-7.0	88.8*	-4.2	.
Cc1noc(C)c1NC(=O)N(C)C[C@H]1Oc2c(NS(=O)(=O)c3ccc(Cl)cc3)cccc2C(=O)N([C@@H](C)CO)C[C@@H]1C	.	.	.	25.0*
O=C(O)c1cc(O)c2c(c1)[C@H]([C@H]1c3cc(C(=O)O)cc(O)c3C(=O)c3c(O[C@@H]4O[C@H](CO)[C@@H](O)[C@H](O)[C@H]4O)cccc31)c1cccc(OC3O[C@H](CO)[C@@H](O)[C@H](O)[C@H]3O)c1C2=O (some centres undefined)	-2.7	46.6*	-5.3	-2.8
COc1ccccc1C#Cc1cnc2c(c1)C(=O)N([C@H](C)CO)C[C@H](C)[C@@H](CN(C)C(=O)CN(C)C)O2	.	.	.	-0.2
CCOC(=O)c1cc(-c2ccccc2)sc1NC(=O)CSc1nncs1	-5.1	10.0	-5.7	.
C[C@H](CO)N1C[C@H](C)[C@H](CN(C)C(=O)Nc2ccc3c(c2)OCO3)OCCCC[C@H](C)Oc2ccc(NC(=O)Nc3ccccc3)cc2C1=O	.	.	.	-3.6
Cc1c(C(=O)NCc2cccc(Cl)c2)sc(=O)n1Cc1cccc(F)c1	.	6.3	4.6	2.1
CSc1ccc(Cn2c(C)c(C(=O)NCc3cccc(Cl)c3)sc2=O)cc1	.	-7.3	42.0*	7.7
O=C(C[C@@H]1C[C@H]2c3cc(NC(=O)C4CCC4)ccc3O[C@H]2[C@H](CO)O1)NCc1ccc(-c2ccccc2)cc1	.	.	.	0.9
SMILES	PvdQ acylase	PDI inh	CaV13 ICDI inh	ERp5 block
O=C(NCC#CCOCc1ccccc1)c1ccccc1	11.9	-1.3	37.3*	3.7
N#Cc1cc(C(=O)c2ccccc2O)cn(-c2ccc(Cl)cc2)c1=O	-12.5	0.2	-9.8	3.6
O=C(c1cc([N+](=O)[O-])ccc1N1CCOCC1)N1CCN(c2ccc([N+](=O)[O-])cc2)CC1	19.8	35.7*	-5.8	-5.0
C[C@H](CO)N1C[C@H](C)[C@@H](CN(C)S(=O)(=O)c2ccc(F)cc2)Oc2c(NS(=O)(=O)c3ccccc3)cccc2C1=O	-10.6	18.1	-2.9	-0.9
C[C@H]1CN([C@@H](C)CO)C(=O)c2cccc(NC(=O)c3nc4ccccc4s3)c2O[C@@H]1CN(C)C(=O)Nc1ccc(C(F)(F)F)cc1	.	.	.	26.6*
O=C(O)c1cc(O)c2c(c1)[C@@H]([C@H]1c3cc(C(=O)O)cc(O)c3C(=O)c3c(O[C@@H]4O[C@H](CO)[C@@H](O)[C@H](O)[C@H]4O)cccc31)c1cccc(OC3O[C@H](CO)[C@@H](O)[C@H](O)[C@H]3O)c1C2=O (some centres undefined)	-5.0	?	-5.1	0.3
O=C(Nc1ccc2c(c1)[C@@H]1C[C@@H](CC(=O)N3CCCCC3)O[C@@H](CO)[C@@H]1O2)C1CCOCC1	.	.	.	-0.4
CC(C)CC#Cc1ccc2c(c1)O[C@H](CN(C)Cc1cccnc1)[C@@H](C)CN([C@H](C)CO)S2(=O)=O	.	.	.	-2.5
CCCCN(C(=O)C1=CC=CN2CCS(=O)(=O)N=C12)c1ccccc1	13.5	36.6*	-5.8	1.0
C[C@@H]1CCCCO[C@@H](CN(C)Cc2ccc(C(=O)O)cc2)[C@@H](C)CN([C@@H](C)CO)C(=O)c2cc(NS(=O)(=O)c3ccc(Cl)cc3)ccc2O1	.	.	.	-2.0
O=C1SCCC1NS(=O)(=O)c1ccc([N+](=O)[O-])cc1 (centres undefined)	-2.9	-15.5	-6.5	0.5
CN1c2ccc(-c3cccc(C#N)c3)cc2[C@@H]2[C@@H](CCN2C(=O)c2ccc(F)cc2)[C@@H]1CO	.	.	.	7.6
C/C=C/c1ccc2c(c1)O[C@H](CN(C)Cc1cncnc1)[C@H](C)CN([C@@H](C)CO)S2(=O)=O	.	.	.	28.7*
COc1ccc(CNC(=O)C[C@H]2CC[C@@H](NC(=O)c3ccc4c(c3)OCO4)[C@H](CO)O2)cc1	.	.	.	-4.8
O=C(NNC(=O)c1ccc2ccccc2c1)Nc1ccc(F)cc1	-12.4	3.7	-3.4	26.0*
N#Cc1ccc(/C=C\c2nccc3c2[nH]c2ccccc23)cc1	-22.7	5.7	38.1*	-4.2
CC(C)(C)c1cc(NC(=O)Nc2ccccc2)no1	9.3	4.4	-3.6	3.0
O=C(O)CN1C(=O)/C(=C\c2cccc(OC(=O)c3ccco3)c2)SC1=S	-16.5	-2.6	-4.6	0.2
Cc1noc(C)c1NC(=O)N(C)C[C@@H]1Oc2c(NS(=O)(=O)c3ccc(Cl)cc3)cccc2C(=O)N([C@@H](C)CO)C[C@H]1C	.	.	.	13.1
Cn1cnc(S(=O)(=O)N2C[C@H](O)COC[C@H]3O[C@H](CC(=O)NCc4cc(F)cc(F)c4)CC[C@@H]32)c1	.	.	.	-0.7
CO[C@H]1CN(C)C(=O)c2cc(NC(=O)C3CC3)ccc2OC[C@@H](C)N(Cc2cncnc2)C[C@H]1C	.	.	.	0.5
N#CC(c1ccc(Cl)cc1)c1ccc2c(C(F)(F)F)cc(C(F)(F)F)nc2n1 (centres undefined)	-14.6	-11.6	-5.0	.
COc1ccccc1NC(=O)N[C@H]1CC[C@@H](CC(=O)NCc2ccc(Cl)c(Cl)c2)O[C@@H]1CO	.	.	.	-2.2

Screens (PubChem)
